High-throughput results deposited in PubChem BioAssay by The Scripps Research Institute Molecular Screening Center.
PME-1 inh = PME-1 (human) inhibition; recombinant PME-1, FP-Rh probe fluorescence polarization; inhibition, % at 5.9 µM; Q9Y570; hit rate 0.53% among 320,000;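 active means inhibition above the campaign mean of all compounds plus 3 SD, cut at about 26% in these data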;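 further: competitive labeling of PME-1 active site by serine hydrolase directed probe; inhibitors block probe labeling so polarization falls and inhibition rises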
PAD4 FP inh = PAD4 (human) enzyme inhibition | hit rate 0.41% among 330,000 | inhibition, % at 6.36 µM | Q9UM07 | recombinant PAD4, RCA probe fluorescence polarization;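 active means percent inhibition above a cutoff equal to the mean of all tested compounds plus 3 SD, cut at about 15% in these data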
Target sequence (Q9UM07 whole entry, looked up): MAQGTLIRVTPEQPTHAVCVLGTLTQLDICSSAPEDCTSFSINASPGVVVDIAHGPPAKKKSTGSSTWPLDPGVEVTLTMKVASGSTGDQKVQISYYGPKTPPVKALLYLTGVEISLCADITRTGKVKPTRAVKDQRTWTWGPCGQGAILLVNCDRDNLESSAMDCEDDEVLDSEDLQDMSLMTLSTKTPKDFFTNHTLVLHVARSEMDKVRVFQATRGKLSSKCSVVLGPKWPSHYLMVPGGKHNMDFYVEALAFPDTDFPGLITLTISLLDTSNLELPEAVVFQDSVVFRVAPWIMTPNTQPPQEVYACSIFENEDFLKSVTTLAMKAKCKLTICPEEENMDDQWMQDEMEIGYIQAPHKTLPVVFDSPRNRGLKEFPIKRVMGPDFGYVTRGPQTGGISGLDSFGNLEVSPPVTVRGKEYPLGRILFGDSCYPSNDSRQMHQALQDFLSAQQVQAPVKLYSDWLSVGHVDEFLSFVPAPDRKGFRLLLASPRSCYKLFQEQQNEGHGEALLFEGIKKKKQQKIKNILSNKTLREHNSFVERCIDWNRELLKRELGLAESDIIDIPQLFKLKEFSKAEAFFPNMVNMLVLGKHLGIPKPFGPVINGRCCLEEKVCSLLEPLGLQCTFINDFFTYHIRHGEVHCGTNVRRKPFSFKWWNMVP
LYPLA2 inh = counter-screen for PME1 inhibitors: inhibitors of human LYPLA2; O95372; recombinant LYPLA2, FP-Rh probe fluorescence polarization; inhibition, % at 5.9 µM; hit rate 0.38% among 320,000;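 active means inhibition above the screen-wide mean plus 3 SD, limit set per campaign, cut at about 26% in these data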
Fam108B inh = blocks mouse Fam108B hydrolase in RBBP9 counter-screen. recombinant Fam108B, FP-Rh probe fluorescence polarization. hit rate 0.33% among 300,000. inhibition, % at 9.51 µM;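 active means inhibition above the screen mean inhibition plus 3 SD, computed separately per campaign, cut at about 18% in these data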;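 further: inhibitors lower polarization as less probe binds the enzyme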
GSTO1 counter = GSTO1 inhibition, counter-screen for RBBP9 inhibitors | P78417 | recombinant GSTO1, activity-based probe fluorescence polarization | inhibition, % at 5.96 µM | hit rate 1.1% among 300,000;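 active means inhibition above the campaign mean inhibition plus 3 SD, cut at about 35% in these data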
LYPLA1 inh = blocks human lysophospholipase 1, a PME1 counter-screen. inhibition, % at 5.9 µM. O75608. recombinant LYPLA1, FP-Rh probe fluorescence polarization. AID 2174. hit rate 0.16% among 320,000;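 active means inhibition above the mean of all tested compounds plus 3 SD, set per campaign, cut at about 14% in these data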;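 further: inhibitors block serine hydrolase probe labeling of LYPLA1 so polarization falls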
Fam108b confirm = Fam108b (mouse) hydrolase inhibition, confirmation assay | AID 1978 | recombinant Fam108b, FP-Rh probe fluorescence polarization | shares compounds with Fam108B inh | inhibition, % at 9.51 µM | hit rate 44% among 930;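 active means inhibition above a limit from the primary screen, the mean over all compounds plus 3 SD, cut at about 19% in these data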;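 further: inhibitors free the probe so polarization falls as inhibition rises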
Fam108b inh = inhibits mouse Fam108b in gel-based ABPP; shares compounds with Fam108B inh; recombinant Fam108b, fluorophosphonate probe; inhibition, % at 20 µM; hit rate 44% among 260; AID 588649; in the data active means inhibition above about 40%
Hits are given with their value; n = inactive; x = no result given; + = active, no number. Sampled rows, rich in hits. Any-hit rate of the full collection: about 1.8%.

SMILES | PME-1 inh | PAD4 FP inh | LYPLA2 inh | Fam108B inh | GSTO1 counter | LYPLA1 inh | Fam108b confirm | others
O=C(NN1C(=O)/C(=C/c2ccc(O)c([N+](=O)[O-])c2)SC1=S)c1ccccc1Cl | n | n | n | 25 | n | n | 20
COc1cc(OC)cc(-c2nnc(Nc3nc4c(F)cccc4s3)o2)c1 | 61 | n | n | 19 | n | n | n
O=C(O)c1ccc([N+](=O)[O-])c2c1C(=O)c1ccccc1C2=O | n | n | n | n | n | n | x
Cc1ccccc1N=Nc1ccc(O)c2ncccc12 | n | n | n | n | n | n | x
CCC(C)(NC(=O)CNC(C)=O)C(=O)NC1CCCCC1 (centres undefined) | n | n | n | n | n | n | x
O=C(CCCSc1ccccc1)Nc1nc(-c2ccco2)c(-c2ccco2)s1 | 33 | n | n | 47 | n | n | 32 | Fam108b inh=75
COc1ccc(N=Nc2ccc(O)c3ncccc23)cc1 | n | n | n | n | n | n | x
CS(=O)(=O)c1nc(S(=O)(=O)c2ccc(Cl)cc2)c(NCCN2CCOCC2)s1 | n | n | n | n | n | n | x
CC1Cc2cc(S(=O)(=O)N3CCN(C)CC3)ccc2N1C(=O)C1CC1 (centres undefined) | n | n | n | n | n | n | x
O=[N+]([O-])c1ccc(O)c(-c2nc(-c3ccccc3)c(-c3cccs3)[nH]2)c1 | n | n | n | 26 | n | n | n
CN(CC(=O)N1CCN(c2ccc(F)cc2)CC1)S(=O)(=O)c1ccc2c(c1)c(=O)n(C)c(=O)n2C | n | n | n | n | n | n | x
Cc1cc(C(C#N)c2ccc(Cl)cc2)c(Cl)cc1NC(=O)c1cc(I)cc(I)c1O (centres undefined) | 40 | n | n | 25 | n | n | 42 | Fam108b inh=45
Cc1ccc(C)c(-n2c3nc(=O)[nH]c(=O)c-3cc3cc([N+](=O)[O-])ccc32)c1 | 36.0 | n | n | 26.2 | n | n | 34.9 | Fam108b inh=70.0
COc1cccc(/C=N/Nc2ncnc3scc(-c4ccccc4)c23)c1O | n | n | n | 23 | n | n | n
O=C(CCN1C(=O)/C(=C/c2ccccc2)SC1=S)NNC(=O)c1cccnc1 | n | n | n | n | n | n | x
N#C/C(=C\c1coc2ccc(O)cc2c1=O)C(=O)Nc1nc2ccccc2s1 | n | n | n | 44 | n | n | n
CCc1cc(=O)oc2cc(OC(=O)c3ccco3)ccc12 | n | n | n | n | n | n | x
COc1ccccc1C(=O)Nc1ccc(S(=O)(=O)Nc2cc(C)nc(C)n2)cc1 | n | n | n | n | n | n | x
Cc1ccccc1/C=N/Nc1ccnc2cc(Cl)ccc12 | n | n | n | n | n | n | x
O=[N+]([O-])c1ccc(N/N=C/c2c[nH]c3ccccc23)c(S(=O)(=O)Nc2ccc(Cl)cc2)c1 | n | n | n | 38 | n | n | +
Oc1ccc(C=NNc2ccnc3cc(Cl)ccc23)c(O)c1O | x | x | x | x | x | x | x | Fam108b inh=80
CC(=O)c1sc2nc(-c3cccs3)ccc2c1N | n | n | n | n | n | n | x
COc1cccc(CN2CCN(Cc3cccc(Br)c3)CC2)c1OC | n | n | n | n | n | n | x
CCOC(=O)C1CCCN(S(=O)(=O)c2ccc3c(c2)CC(C)N3C(=O)C2CC2)C1 (centres undefined) | n | n | n | n | n | n | x
O=C(Nc1cc(Sc2ccccn2)cc([N+](=O)[O-])c1)c1cccc(F)c1 | n | n | n | 21 | n | n | n
SMILES | PME-1 inh | PAD4 FP inh | LYPLA2 inh | Fam108B inh | GSTO1 counter | LYPLA1 inh | Fam108b confirm | others
CCOc1cc(C2Nc3cccc4cccc(c34)N2)ccc1O | n | n | n | 63 | n | n | 24
CN(c1ccccc1)S(=O)(=O)c1ccc(NC(=O)c2nc(S(C)(=O)=O)ncc2Cl)cc1 | 47 | n | n | 32 | n | n | 24
Cc1cc(CSc2ccccc2)ccc1NC(=O)c1ccc(Cl)c([N+](=O)[O-])c1 | n | n | n | 25 | n | n | 63 | Fam108b inh=n
CCOC(=O)C[C@H]1c2cc(F)ccc2S(=O)(=O)N1C1CCCC1 | n | n | n | n | n | n | x
Cc1nn(-c2ccccc2)c(Cl)c1C(=O)NCC(=O)O | n | n | n | n | n | n | x
CC12CCC(c3c(C(=O)O)nn(-c4ccc(F)cc4)c31)C2(C)C (centres undefined) | n | n | n | n | n | n | x
CCCCn1c(N)c(N(CCOC)C(=O)CSCc2ccccc2C)c(=O)[nH]c1=O | n | n | n | 27.0 | n | n | n
O=C(COC(=O)CN1C(=O)COc2ccccc21)NC1CCCCC1 | n | n | n | n | n | n | x
Cc1coc2cc3oc(=O)c(CCC(=O)N4CCC(C(=O)O)(c5ccccc5)CC4)c(C)c3cc12 | n | n | n | n | n | n | x
COCc1cc(C)nc(N/N=C/c2ccc(Cl)c(Cl)c2)c1C#N | n | n | n | n | n | n | x
Oc1c(Br)cc(/C=N/Nc2ccc(Cl)nn2)cc1Br | n | n | n | 26 | n | n | n
CC1(C)CC(=O)c2c(O)c(-c3ccccc3)c(=O)n(-c3ccccc3)c2C1 | n | n | n | n | n | n | x
Cc1c(O)ccc(/C(Cc2ccc3ccccc3n2)=N\O)c1O | 50 | n | n | 25 | n | n | 29
CCCCC(=O)NC1(C(F)(F)F)C(=O)N(CC(C)C)C2=C1C(=O)CC(C)(C)C2 (centres undefined) | n | n | n | n | n | n | x
Cn1c(=NC(=O)CCS(=O)(=O)c2ccccc2)sc2cc(F)ccc21 | n | n | n | n | n | n | x
Clc1ccc(C2Nc3cccc4cccc(c34)N2)cc1Cl | n | n | n | 24 | n | n | 21
Cc1cc(C(=O)NNS(=O)(=O)c2ccc(C(C)(C)C)cc2)nn1C(C)(C)C | n | n | n | n | n | n | x
N#CC1(c2ccccc2)CCN(S(=O)(=O)c2ccc(OC(F)(F)F)cc2)CC1 | n | n | n | n | n | n | x
CC(=O)N=Cc1c(C)c(C#N)c(=O)n(C)c1O | n | n | n | n | n | n | x
CC(C)c1ccc(C2C3=C(CC(C)(C)CC3=O)NC3=C2C(=O)c2ccccc23)cc1 (centres undefined) | n | n | n | 23 | n | n | n
O=C(NC(CSCc1ccccc1)C(=O)N/N=C/c1ccc(O)cc1O)c1ccc([N+](=O)[O-])cc1 (centres undefined) | n | n | n | 23 | n | n | n
Cc1c(O)ccc(C(Cc2ccc3ccccc3n2)=NO)c1O | x | x | x | x | x | x | x | Fam108b inh=n
O=C(NCCc1ccc(Cl)cc1)C1CCCN1C(=O)Nc1ccccc1 (centres undefined) | n | n | n | 31 | n | n | n
Cc1ccc(S(=O)(=O)Nc2csc(C)c2C(=O)O)cc1 | n | n | n | 47.4 | n | n | n
Oc1c(Br)cc(/C=N/Nc2nncc3ccccc23)cc1Br | n | n | n | 19 | n | n | 23
